Compound activity as filed in PubChem BioAssay.
HepG2 tox – counter-screen for TGF-b inhibitors: cytotoxicity in HepG2 cells | HepG2 CAGA-GFP viability, ATP luminescence, 18 h | Potency, µM (top dose mostly 46.1 µM), without a hit: at the highest dose activity change, negative = cytotoxicity, hits mostly cytotoxic | 410,000 compounds, 0.76% hits
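HepG2 CAGA-GFP cells (1000/well, DMEM with 1% FBS) received compound, then TGF-beta at 500 pg/mL final, and were incubated 18 hours at 37 degrees C. Viability was read by CellTiter-Glo luminescence. Media-only wells were set as complete cell-killing and DMSO as no toxicity.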
ATXN viability – cell viability loss in ATXN counter-screen; S2 cells (HEK-293 line with an ATXN2-luciferase reporter) viability, CellTiter-Fluor protease fluorescence, 24 h; Potency, µM (doses to about 56.7 µM), hits mostly cytotoxic; 400,000 compounds, 0.49% hits; AID 651635; further: nearly all actives have a fitted effect of over 40% in size
A549 viability – kills or reduces viability of A549 cells in Nrf2 counter-screen. Potency, µM (series often up to 46 µM), for inactives: at the top dose activity change, negative = cytotoxicity, hits mostly inhibitors. 390,000 compounds, 0.16% hits. A549 ARE-Fluc cells, CellTiter-Fluor viability, 18-24 h. AID 504648; further: on the % scale 0 is the no-effect control and ±100 the full control effect
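A549 ARE_Fluc cells in 5% FBS OPTI-MEM were exposed to compounds in concentration-response for 18-24 h at 37 deg C. Viability was read by CellTiter-Fluor fluorescence (Ex 405/Em 525) after 30 min, before the luciferase read.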
ATXN2 expr inh – ATXN2 expression inhibition. HEK-293 ATXN2-luciferase reporter, luminescence, 24 h. Potency, µM (series often up to 57 µM), without a hit: at the highest dose activity change, negative = inhibition, actives largely listed as inhibitors. 360,000 compounds, 0.72% hits; further: on the % scale 0 is the no-effect control and ±100 the full control effect; nearly all actives have a fitted effect of over 55% in size
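ATXN2-luciferase reporter cells (luciferase flanked by upstream and downstream ATXN2 gene portions) were treated 24 h at 37 °C with compounds at up to 57 uM. SteadyGlo luminescence gave expression; GF-AFC fluorescence gave viability.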
TGFb inhibitor – TGF-b pathway inhibition | HepG2 CAGA-GFP TGF-b/SMAD3 reporter, GFP fluorescence, 18 h; TGF-beta stimulated, 500 pg/mL final | Potency, µM (titrated, usually from 46.1 µM), for the others: at the highest dose activity, negative = inhibition, most hits filed as inhibitors | 410,000 compounds, 1.2% hits | AID 588855; further: on the % scale 0 is the no-effect control and ±100 the full control effect; nearly all actives have a fitted effect of over 65% in size
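First, reporter cells (HEPG2 CAGA-GFP) rested 2 h at 37 degrees C. Next, compounds were pinned in and TGF-beta added to 500 pg/mL final. After 18 h, GFP was imaged per cell and summed per well.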
Nrf2 inh – Nrf2 pathway inhibition; 360,000 compounds, 2.1% hits; Potency, µM (top dose mostly 46 µM), for the others: at the highest dose activity change, negative = inhibition, hits mostly inhibitors; AID 504444; A549 ARE-Fluc reporter, luciferase luminescence, 18-24 h; further: on the % scale 0 is the no-effect control and ±100 the full control effect; nearly all actives have a fitted effect of over 60% in size
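In this cell-based qHTS, ARE-driven firefly luciferase in A549 cells reports Nrf2 activity; the luminescent signal after BugLite lysis is the measured value, with a prior CellTiter-Fluor read for cell health.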
Starred values were filed as active, the others as inactive; i = inactive; u = inconclusive; x = no result shown; [ ] = another dose, or the depositor's remark. An excerpt weighted towards active compounds, which were near 3.8% of everything screened. The call rests on the fitted dose curve; in most records, active means well fitted curve in the direction sought with a large enough effect; inconclusive means small, poorly fitted or top-dose-only effect, or another doubt; inactive means no such curve, though single readings can be large; an effect the other way counts as inactive or inconclusive. Potency means the concentration at half of the fitted maximal effect.

SMILES	HepG2 tox	ATXN viability	A549 viability	ATXN2 expr inh	TGFb inhibitor	Nrf2 inh
COc1ccc(S(=O)(=O)N2CCC[C@H]2C(=O)N2CCC[C@H]2C(=O)N(C)Cc2ccccc2)cc1C	x	u	x	7%	x	x
CCS(=O)(=O)CCSc1nc(C)cc(C)c1C#N	-46%	i	-1%	4%	-2%	0%
COc1ccc(NC(=O)c2nc(C)n(-c3ccc([N+](=O)[O-])cc3)n2)cc1	14%	i	-13%	-3%	15%	-1%
CN(CCO)c1cc(N2CCC3(CC2)OCCO3)c2nonc2c1[N+](=O)[O-]	-10%	u	-18%	-24%	-9%	-4%
O=C(Nc1nc(-c2cccs2)c(C(=O)C(F)(F)F)s1)c1ccccc1	-43%	u	-19%	u	u	21µM*
Cc1ccc(C(=O)Nc2cccc(C(=O)O)c2)cc1S(=O)(=O)N1CCCCC1	-12%	i	2%	13µM*	-7%	x
Cc1ccc(C(=O)C(c2ccccc2)N2Cc3ccccc3C2=N)cc1 (stereo unspecified)	-53%	14µM*	-12%	0%	u	u
CCc1ccc(NC(=O)c2ccc(F)c(S(=O)(=O)NCC3COc4ccccc4O3)c2)cc1 (stereo unspecified)	-45%	u	-11%	u	11µM*	u
Cc1nc(SCC(=O)Nc2ccccc2C)cc(-c2ccccc2)n1	-1%	x	19%	x	0%	4%
COc1ccc(N2CCN(C(=O)CSc3ncnc4c3cnn4-c3ccccc3C)CC2)cc1	17%	i	-3%	-7%	18%	1%
Cc1ccc(C(=O)C(C(=O)/C=C/c2ccccc2)=C2SCCCS2)cc1	-83%	x	u	13µM*	-20%	26µM*
COc1ccc(NC(=O)CCS(=O)(=O)c2nc(-c3cccs3)cc(C(F)(F)F)n2)cc1	-89%	x	0%	x	10µM*	-5%[9.27 µM]
O=C(COC(=O)c1cccc(S(=O)(=O)Nc2ccc(F)cc2)c1)NCCN1C(=O)CSC1=O	5%	i	-2%	0%	3%	1%
Nc1ncccc1OCc1cccc(C(F)(F)F)c1	-6%	i	u	2%	-21%	16µM*
CCCN(C(=O)c1noc2c1COc1ccc(C)cc1-2)c1ccc(Cl)c(Cl)c1	-36%	i	1%	7%	-6%	u
COc1ccc(OC(F)(F)F)cc1CC1(C)C(=O)Nc2ccc(-c3ccsc3)cc21 (stereo unspecified)	-103%	x	x	-13%	13µM*	x
O=C(Nc1ccc(-c2nc3ccccc3[nH]2)cc1)c1ccc2c(c1)OCO2	8.9µM*	u	-19%	-28%	7.9µM*	u
Cc1cc(C)cc(OCCn2c(CCNC(=O)C3CCCCC3)nc3ccccc32)c1	0%	x	-1%	x	-2%	5%
c1ccc(CCNc2ncnc3scc(C4COc5ccccc5O4)c23)cc1 (stereo unspecified)	-47%	i	-24%	-27%	16µM*	u
COc1ccccc1NS(=O)(=O)c1ccc(C(=O)NCC(c2ccc(F)cc2)N2CCOCC2)cc1 (stereo unspecified)	1%	i	3%	x	16%	2%
Cc1ccc(SCCC(=O)N/N=C/c2ccccc2O)cc1	-37%	i	2%	25µM*	3%	9%
C[n+]1ccnc2cc(Cl)ccc21	1.4µM*	x	x	x	1.1µM*	x
COc1cccc(OCc2cc(C(=O)N3CCC(C(O)C(C)C)CC3)no2)c1 (stereo unspecified)	4%	i	7%	0%	1%	-17%
COc1ccc(OCC(=O)Nc2ccc(NC(=O)c3cccs3)c(OC)c2)cc1	6%	i	0%	-3%	-2%	-9%
